Data published in PubChem BioAssay.
Calls of active or inactive are those of the source.

Tests used:
[1] = binders of probe aFSTL3 on microarray, primary screen, stem cell growth factor project, biochemical, small-molecule microarray, fluorescence 635/667 (AID 1064); settings: higher = more signal;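 also: measures binding of the biotinylated anti-FSTL3 antibody to printed compounds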
[2] = binders from COS7 lysate, DM2A8 probe, primary screen, torsin A project, cell lysate, small-molecule microarray, fluorescence 635/667 (AID 1065); settings: higher = more signal, COS7 lysate expressing mutant human TOR1A
[3] = binders of probe aFGF2 on microarray, primary screen, stem cell growth factor project, biochemical, small-molecule microarray, fluorescence 635/667 (AID 1067); settings: higher = more signal;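 also: measures binding of biotinylated aFGF2 protein to printed compounds on slides; z-score merges feature fluorescence and signal-to-noise across triplicate slides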
[4] = binders of probe aFGF10 on microarray, primary screen, stem cell growth factor project, biochemical, small-molecule microarray, fluorescence 635/667 (AID 1071); settings: higher = more signal;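 also: score merges 667 nm spot intensity and signal to noise from triplicate slides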
[5] = molecular target: Neurogenic locus notch homolog protein 2 (Homo sapiens) (UniProt Q04721); assay: Notch2 binders on small-molecule microarrays, primary screen, biochemical, small-molecule microarray, 635 nm fluorescence, stem cell growth factors (AID 1073); settings: Notch2 binding, higher = more signal
[6] = molecular target: Pro-neuregulin-1, membrane-bound isoform (Homo sapiens) (UniProt Q02297); assay: NRG1 binders on small-molecule microarrays, primary screen, psychiatric disease protein project, biochemical, small-molecule microarray, fluorescence 635/667 (AID 1075); settings: NRG1 binding, 635 nm fluorescence, higher = more signal;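 also: score combines 667 nm spot fluorescence with signal to noise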
[7] = test system: Neuregulin-1 EGF-like domain; assay: binders of neuregulin-1 EGF-like domain, primary screen, biochemical, small-molecule microarray, 635 nm fluorescence (AID 1081); settings: small-molecule microarray binding, higher = more signal;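 also: binding of the protein to compounds printed on small-molecule microarray slides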
[8] = FRG1 promoter luciferase signal modulators, primary screen, FRG1 inhibition for FSHD, cell-based, C2C12 myotubes, firefly/Renilla luciferase, luminescence (AID 1084); settings: higher = more signal, called active from +8 up or from −8 down
[9] = binders of probe aFST on microarray, primary screen, stem cell growth factor project, biochemical, small-molecule microarray, fluorescence 635/667 (AID 1086); settings: higher = more signal;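 also: score merges 667 nm fluorescence with signal-to-noise of each printed compound spot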
[10] = binders of probe aHhip on microarray, primary screen, stem cell growth factor project, biochemical, small-molecule microarray, fluorescence 635/667 (AID 1087); settings: higher = more signal;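 also: score merges spot fluorescence at 667nm with spot signal to noise ratio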
[11] = test system: PRMT1 (protein arginine N-methyltransferase 1); assay: PRMT1 binders on small-molecule microarrays, primary screen, biochemical, small-molecule microarray, 635 nm fluorescence (AID 1088); settings: small-molecule microarray binding, higher = more signal;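 also: binding of Prmt1 protein to compounds spotted on small-molecule microarray slides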
[12] = yeast growth modulation, basal conditions, primary screen, YJM789 clinical isolate, OD600, 24 h (AID 1089);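 also: growth of clinical yeast isolate S. cerevisiae YJM 789 seeded 1000 cells per well; test concentration not given here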; settings: S. cerevisiae YJM789 growth, higher = more signal, called active from +8 up or from −8 down
[13] = fission yeast growth modulation, primary screen, strain 972, OD600, 24 h, no modulator (AID 1090);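 also: basal condition with compound alone and no growth modifier present; test concentration not given here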; settings: S. pombe 972 growth, higher = more signal, called active from +8 up or from −8 down
[14] = S. cerevisiae growth modulation with rapamycin, primary screen, strain BY4716, OD600, 96 h (AID 1091); settings: higher = more signal, called active from +8 up or from −8 down; also: test concentration not given here
[15] = molecular target: Torsin-1A-interacting protein 2 (Homo sapiens) (UniProt Q8NFQ8); assay: LULL1 binders on small-molecule microarray, primary screen, cell lysate, human LULL1 lysate, 635/667 nm fluorescence (AID 1092); settings: hLULL1 lysate binding, 635 nm fluorescence, higher = more signal;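 also: probe is lysate of COS7 cells overexpressing human LULL1; score merges per-feature 667 nm fluorescence with signal-to-noise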
[16] = E. coli growth modulation, two-sided OD650, primary screen, E. coli filamentation project, strain DRC41, 24 h (AID 1093); settings: OD650, 24 h, higher = more signal, called active from +8 up or from −8 down;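 also: MC1000 strain lacking acrAB efflux and sulA so SOS filamentation is blocked; test concentration not given here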
[17] = small-molecule microarray binders of probe aLefty2, primary screen, biochemical, biotinylated probe, 635/667 nm fluorescence (AID 1094); settings: higher = more signal;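 also: score merges spot fluorescence near 667 nm with spot signal-to-noise ratio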
[18] = test system: Noggin (protein binding on small-molecule microarray); assay: Noggin binders on small-molecule microarray, primary screen, biochemical, 635/667 nm fluorescence (AID 1095); settings: 635 nm fluorescence, higher = more signal;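 also: score merges 667 nm feature fluorescence with signal to noise over triplicate slides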
[19] = molecular target: Neurogenic locus notch homolog protein 3 (Homo sapiens) (UniProt Q9UM47); assay: NOTCH3 binders on small-molecule microarray, primary screen, biochemical, 635/667 nm fluorescence (AID 1096); settings: NOTCH3 binding, 635 nm fluorescence, higher = more signal
[20] = small-molecule microarray binders of probe aEGFR, primary screen, biochemical, biotinylated probe, 635/667 nm fluorescence (AID 1097); settings: higher = more signal;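 also: probe is a biotinylated anti-EGFR antibody binding compounds printed on slides; score combines fluorescence near 667 nm and signal to noise of each spot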

Sequence of Neurogenic locus notch homolog protein 2 (Homo sapiens) (Q04721 whole entry, looked up, canonical isoform): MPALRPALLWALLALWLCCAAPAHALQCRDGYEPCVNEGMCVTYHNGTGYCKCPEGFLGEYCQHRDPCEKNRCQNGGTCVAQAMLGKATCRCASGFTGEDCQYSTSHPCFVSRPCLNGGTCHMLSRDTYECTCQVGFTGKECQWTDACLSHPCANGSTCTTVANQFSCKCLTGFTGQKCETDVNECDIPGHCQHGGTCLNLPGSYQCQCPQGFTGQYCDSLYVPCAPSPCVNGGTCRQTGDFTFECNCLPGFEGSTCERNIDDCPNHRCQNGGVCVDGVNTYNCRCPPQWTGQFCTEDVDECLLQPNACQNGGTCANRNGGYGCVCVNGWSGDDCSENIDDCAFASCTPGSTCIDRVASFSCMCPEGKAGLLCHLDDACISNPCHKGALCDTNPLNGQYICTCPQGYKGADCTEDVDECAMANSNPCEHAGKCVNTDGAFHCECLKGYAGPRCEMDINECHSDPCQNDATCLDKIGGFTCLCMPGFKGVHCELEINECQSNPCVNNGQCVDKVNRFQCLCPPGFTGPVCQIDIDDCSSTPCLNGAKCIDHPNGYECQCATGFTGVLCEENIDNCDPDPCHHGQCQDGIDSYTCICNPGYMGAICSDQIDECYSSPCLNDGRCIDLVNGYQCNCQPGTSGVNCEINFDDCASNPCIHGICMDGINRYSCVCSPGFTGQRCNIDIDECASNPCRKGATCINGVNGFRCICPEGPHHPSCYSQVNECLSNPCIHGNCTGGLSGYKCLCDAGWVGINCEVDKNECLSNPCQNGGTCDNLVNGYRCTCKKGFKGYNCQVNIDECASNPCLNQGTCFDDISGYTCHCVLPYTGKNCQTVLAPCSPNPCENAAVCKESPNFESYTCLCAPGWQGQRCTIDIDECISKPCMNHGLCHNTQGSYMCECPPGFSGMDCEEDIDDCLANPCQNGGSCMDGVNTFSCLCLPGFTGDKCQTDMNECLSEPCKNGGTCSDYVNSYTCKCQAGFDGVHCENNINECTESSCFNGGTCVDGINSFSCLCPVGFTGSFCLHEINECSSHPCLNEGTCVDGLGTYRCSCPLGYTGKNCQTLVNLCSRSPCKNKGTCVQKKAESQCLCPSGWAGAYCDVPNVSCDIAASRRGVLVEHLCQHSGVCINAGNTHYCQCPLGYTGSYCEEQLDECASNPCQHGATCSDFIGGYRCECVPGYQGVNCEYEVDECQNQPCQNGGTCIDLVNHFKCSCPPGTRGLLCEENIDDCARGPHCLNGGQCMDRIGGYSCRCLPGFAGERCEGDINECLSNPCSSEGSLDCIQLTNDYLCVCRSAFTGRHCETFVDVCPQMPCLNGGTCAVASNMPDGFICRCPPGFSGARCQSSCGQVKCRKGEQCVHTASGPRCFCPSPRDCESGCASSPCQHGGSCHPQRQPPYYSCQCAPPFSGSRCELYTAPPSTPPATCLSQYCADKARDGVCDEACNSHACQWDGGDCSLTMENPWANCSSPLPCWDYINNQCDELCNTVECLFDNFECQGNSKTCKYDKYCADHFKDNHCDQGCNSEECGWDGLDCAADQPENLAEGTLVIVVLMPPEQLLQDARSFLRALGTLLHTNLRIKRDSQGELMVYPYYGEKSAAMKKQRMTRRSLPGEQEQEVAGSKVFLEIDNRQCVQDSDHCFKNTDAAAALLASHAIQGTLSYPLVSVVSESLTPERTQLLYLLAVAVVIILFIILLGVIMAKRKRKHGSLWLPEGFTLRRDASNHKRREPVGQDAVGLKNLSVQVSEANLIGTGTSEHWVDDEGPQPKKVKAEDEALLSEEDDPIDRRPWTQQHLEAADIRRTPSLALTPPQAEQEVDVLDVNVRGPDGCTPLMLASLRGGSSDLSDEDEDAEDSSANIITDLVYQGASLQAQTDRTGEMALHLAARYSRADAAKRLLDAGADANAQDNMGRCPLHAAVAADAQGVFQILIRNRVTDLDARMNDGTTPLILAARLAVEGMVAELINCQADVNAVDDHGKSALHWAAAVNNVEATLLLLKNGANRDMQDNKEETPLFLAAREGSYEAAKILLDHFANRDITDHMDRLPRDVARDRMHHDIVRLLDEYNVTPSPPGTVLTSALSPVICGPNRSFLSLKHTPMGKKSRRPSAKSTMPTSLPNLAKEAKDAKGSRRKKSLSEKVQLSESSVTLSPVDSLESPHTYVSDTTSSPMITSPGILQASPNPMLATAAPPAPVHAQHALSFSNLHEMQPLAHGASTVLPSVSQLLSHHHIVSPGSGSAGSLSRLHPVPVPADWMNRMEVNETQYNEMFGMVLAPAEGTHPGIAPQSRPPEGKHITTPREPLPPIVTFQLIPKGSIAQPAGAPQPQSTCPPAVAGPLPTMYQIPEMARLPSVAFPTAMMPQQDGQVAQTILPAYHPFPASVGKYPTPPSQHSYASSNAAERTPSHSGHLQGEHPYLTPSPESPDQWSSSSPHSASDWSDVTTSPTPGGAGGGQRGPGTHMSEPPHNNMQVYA
Sequence of Neurogenic locus notch homolog protein 3 (Homo sapiens) (Q9UM47 whole entry, looked up): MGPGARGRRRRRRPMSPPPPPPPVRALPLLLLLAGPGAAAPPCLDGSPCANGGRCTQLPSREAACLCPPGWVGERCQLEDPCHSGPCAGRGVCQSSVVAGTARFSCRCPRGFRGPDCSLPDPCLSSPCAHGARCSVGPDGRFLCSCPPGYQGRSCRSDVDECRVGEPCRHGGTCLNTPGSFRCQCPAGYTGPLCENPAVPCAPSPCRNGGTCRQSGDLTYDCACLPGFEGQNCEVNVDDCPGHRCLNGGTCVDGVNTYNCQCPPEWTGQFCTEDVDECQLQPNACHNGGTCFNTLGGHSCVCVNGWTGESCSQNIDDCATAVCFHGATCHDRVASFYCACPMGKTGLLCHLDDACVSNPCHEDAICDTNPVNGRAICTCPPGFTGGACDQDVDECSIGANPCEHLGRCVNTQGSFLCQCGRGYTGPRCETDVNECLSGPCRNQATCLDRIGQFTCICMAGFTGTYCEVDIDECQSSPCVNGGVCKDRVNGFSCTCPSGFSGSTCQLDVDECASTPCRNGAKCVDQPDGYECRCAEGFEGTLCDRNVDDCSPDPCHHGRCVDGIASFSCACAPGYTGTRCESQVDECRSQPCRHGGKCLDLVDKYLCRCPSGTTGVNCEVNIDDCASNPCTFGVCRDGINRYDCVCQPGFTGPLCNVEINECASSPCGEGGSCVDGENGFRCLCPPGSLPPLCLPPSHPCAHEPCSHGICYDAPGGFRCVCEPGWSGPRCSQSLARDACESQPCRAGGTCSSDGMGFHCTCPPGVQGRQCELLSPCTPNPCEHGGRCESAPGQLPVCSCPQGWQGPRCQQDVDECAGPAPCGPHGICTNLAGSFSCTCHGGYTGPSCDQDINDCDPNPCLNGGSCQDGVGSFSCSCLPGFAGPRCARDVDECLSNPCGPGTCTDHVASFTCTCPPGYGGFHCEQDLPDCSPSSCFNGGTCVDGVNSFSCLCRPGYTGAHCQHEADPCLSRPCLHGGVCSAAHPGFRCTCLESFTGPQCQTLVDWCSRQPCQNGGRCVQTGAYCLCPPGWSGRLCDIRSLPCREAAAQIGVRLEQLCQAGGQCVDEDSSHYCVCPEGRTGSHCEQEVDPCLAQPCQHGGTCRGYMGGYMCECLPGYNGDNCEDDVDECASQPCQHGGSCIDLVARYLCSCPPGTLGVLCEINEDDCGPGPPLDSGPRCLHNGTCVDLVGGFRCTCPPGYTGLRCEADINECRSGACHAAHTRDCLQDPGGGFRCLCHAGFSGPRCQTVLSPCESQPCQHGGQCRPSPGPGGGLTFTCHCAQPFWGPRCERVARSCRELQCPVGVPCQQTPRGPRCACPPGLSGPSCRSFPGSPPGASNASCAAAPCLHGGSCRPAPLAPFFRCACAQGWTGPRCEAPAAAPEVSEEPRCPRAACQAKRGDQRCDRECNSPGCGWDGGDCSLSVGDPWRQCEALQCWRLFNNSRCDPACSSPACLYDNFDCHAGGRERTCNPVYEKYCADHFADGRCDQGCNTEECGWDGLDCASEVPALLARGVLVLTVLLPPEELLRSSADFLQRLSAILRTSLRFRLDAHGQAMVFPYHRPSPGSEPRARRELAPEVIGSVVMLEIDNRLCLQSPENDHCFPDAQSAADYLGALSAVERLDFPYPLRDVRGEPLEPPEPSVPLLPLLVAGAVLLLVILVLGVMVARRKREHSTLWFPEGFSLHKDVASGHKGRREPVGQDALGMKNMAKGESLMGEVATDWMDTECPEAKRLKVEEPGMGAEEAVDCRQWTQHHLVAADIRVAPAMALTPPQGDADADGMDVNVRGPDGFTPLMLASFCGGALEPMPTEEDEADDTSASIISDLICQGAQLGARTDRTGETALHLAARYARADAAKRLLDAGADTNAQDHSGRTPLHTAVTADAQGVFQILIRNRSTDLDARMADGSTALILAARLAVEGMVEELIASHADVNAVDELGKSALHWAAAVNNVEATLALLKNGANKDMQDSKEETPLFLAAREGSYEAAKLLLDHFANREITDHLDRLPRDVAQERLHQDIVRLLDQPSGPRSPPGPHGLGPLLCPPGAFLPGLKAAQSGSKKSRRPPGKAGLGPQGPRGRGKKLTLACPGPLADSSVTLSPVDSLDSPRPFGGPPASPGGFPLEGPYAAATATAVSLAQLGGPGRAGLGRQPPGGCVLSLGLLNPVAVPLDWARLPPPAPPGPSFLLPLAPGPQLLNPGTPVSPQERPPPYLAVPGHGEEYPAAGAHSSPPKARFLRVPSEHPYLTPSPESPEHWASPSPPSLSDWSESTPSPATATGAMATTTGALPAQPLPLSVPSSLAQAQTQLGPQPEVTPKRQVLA

SMILES | composite z-score [1] | composite z-score [2] | composite z-score [3] | composite z-score [4] | composite z-score [5] | composite z-score [6] | composite z-score [7] | z-score [8] | composite z-score [9] | composite z-score [10] | composite z-score [11] | z-score [12] | z-score [13] | z-score [14] | composite z-score [15] | z-score [16] | composite z-score [17] | composite z-score [18] | composite z-score [19] | composite z-score [20]
C#CCN([C@@H](Cc1ccc(O)cc1)C(=O)OC)[C@@H](/C=C/C1CC1)[C@H](O)Cc1ccccc1 | 0.164 | -0.112 | -0.0732 | -0.37 | -0.791 | -0.737 | 0.356 | -3.55 (inactive) | -0.09 | -0.337 | 0.0371 | -0.686 (inactive) | -4.05 (inactive) | 0.417 (inactive) | -0.0965 | -1.17 (inactive) | -0.241 | 0.0698 | 0.337 | -0.13
CCC(CC)C(O)C1C=CC2C(=O)N(c3ccccc3)C(=O)C2N1Nc1ccc(C(C)C)cc1 (stereo not given) | 0.251 | -0.207 | 0.0495 | 0.687 | 1.64 | 1.23 | 1.28 | -0.963 (inactive) | 1.21 | -0.195 | 1.43 | 0.727 (inactive) | 0.065 (inactive) | 1.23 (inactive) | 3.12 | -0.63 (inactive) | 0.0659 | 0.152 | 1.03 | 0.118
CCCNC(=O)[C@@H]1c2ccccc2C(=O)N(C(C)C)[C@H]1c1ccc(CO)cc1 | 0.277 | -0.638 | -0.112 | -0.303 | -0.664 | 1.23 | 1.2 | -0.273 (inactive) | 0.103 | -0.271 | 0.541 | 0.853 (inactive) | 0.668 (inactive) | -0.148 (inactive) | 0.618 | 0.924 (inactive) | -0.0458 | -0.231 | -0.421 | -0.196
C=CCOC(=O)[C@H]1[C@@H]2C(=O)O[C@@H](c3ccccc3)[C@@H](c3ccccc3)N2[C@@H](c2ccc(OCCOC(=O)[C@@H]3C[C@@H]4C(=O)N[C@@H](CCCCN(C)C)C(=O)N4[C@@H]3c3ccc(O)cc3)cc2)[C@]12C(=O)Nc1ccccc12 | -0.0613 | 0.639 | -0.113 | 0.389 | 0.69 | 0.965 | 1.26 | 0.585 (inactive) | 0.29 | 0.0623 | 1.55 | 0.693 (inactive) | -2.78 (inactive) | 0.436 (inactive) | 2.57 | -1.6 (inactive) | 0.253 | 1.7 | 1.05 | -0.0177
COCCOC(=O)N1C(=O)[C@@]2(c3cc(C#CC4=CCCCC4)ccc31)[C@H](c1ccc(O)cc1)N1[C@H](c3ccccc3)[C@H](c3ccccc3)OC(=O)[C@H]1[C@@H]2C(=O)N1CCN(c2ncccn2)CC1 | 0.875 | -0.0653 | -0.141 | -0.164 | -1.58 | 0.576 | -0.0176 | 0.214 (inactive) | -0.841 | -0.277 | 0.234 | 0.358 (inactive) | 0.371 (inactive) | 0.58 (inactive) | -0.142 | -0.737 (inactive) | -0.192 | -1.1 | -0.756 | -0.348
CC(C)C[C@@H]1NC(=O)[C@@H]2C[C@H](C(=O)NCCCCN(C)C)[C@H](c3cccc(OCCO)c3)N2C1=O | 0.0116 | 1.47 | -0.143 | -0.242 | -0.416 | 0.204 | 1.19 | 6.17 (inactive) | -0.612 | -0.192 | 0.751 | -1.01 (inactive) | 0.162 (inactive) | -1.01 (inactive) | 2.85 | 0.659 (inactive) | -0.0258 | 0.592 | -0.087 | -0.183
CN1C(=O)C2C=CC(C(O)c3cccc4ccccc34)N(N3CCCCC3)C2C1=O (stereo not given) | 0.827 | 1.12 | -0.0122 | 0.691 | 1.48 | 1.67 | 1.19 | 1.09 (inactive) | 0.785 | 0.0873 | 1.55 | -0.0899 (inactive) | 1.13 (inactive) | 0.579 (inactive) | 2.86 | -1.09 (inactive) | 0.101 | 0.354 | 1.1 | 0.299
Cc1ccc(S[C@]2(C(=O)O)CC(=O)N(C3Cc4ccccc4C3)[C@@H]2c2ccc(CO)cc2)cc1 | 0.377 | 0.477 | 0.0015 | -0.179 | -0.267 | 0.915 | 0.184 | 0.177 (inactive) | -0.117 | -0.134 | 1.04 | 0.137 (inactive) | -1.36 (inactive) | 0.448 (inactive) | 2.98 | 0.618 (inactive) | 0.126 | -0.98 | -0.472 | -0.185
C=CCN1C(=O)[C@@]2(CCS(=O)(=O)c3ccccc3)N=C(c3ccc(OCCCO)cc3)O[C@H]2c2ccccc21 | 0.162 | 0.42 | 0.0076 | 0.362 | 1.44 | 1.72 | 1.24 | -3.77 (inactive) | 1.03 | -0.0672 | 1.54 | 0.15 (inactive) | -0.0698 (inactive) | 3.13 (inactive) | 2.88 | 0.192 (inactive) | -0.0177 | 1.43 | 1.12 | 0.154
O=C1NC(=O)C2C1C=CC(C(O)c1ccco1)N2Nc1ccccn1 (stereo not given) | -0.156 | -0.156 | -0.0907 | -0.0923 | 0.076 | -0.0825 | 1.08 | 1.41 (inactive) | 0.055 | 0.154 | 0.184 | 0.493 (inactive) | 0.652 (inactive) | 0.637 (inactive) | 0.147 | -0.87 (inactive) | -0.121 | -0.119 | -0.509 | -0.0259
